The values that follow come from PubChem BioAssay (EPA / NIEHS).

Molecules are shown by their SMILES. Activity calls are given as the source filed them. Rule for the calls: active = hit-call score of the fitted dose curve at least 0.9, where 1 is the maximum; inactive = score below 0.9.

The experiment in a line: ATG_Sox_CIS: Attagene CIS-FACTORIAL HepG2 Assay for human SRY-box transcription factor (SOX) (AID 2282960). Conditions: HepG2 Attagene cis-factorial SOX reporter, mRNA; actives raise or lower the signal. The protocol:
ATG_CIS is a cell-based, multiplexed-readout assay that uses HepG2, a human liver cell line, with measurements taken at 24 hours after chemical dosing in a 24-well plate.ATG_Sox_CIS is one of 52 assay component(s) measured or calculated from the ATG_CIS assay. It is designed to make measurements of mRNA induction, a form of inducible reporter, as detected with fluorescence intensity signals by Reverse transcription polymerase chain reaction (RT-PCR) and Capillary electrophoresis technology.Data from the assay component ATG_Sox_CIS was analyzed into 1 assay endpoint. This assay endpoint, ATG_Sox_CIS, was analyzed with bidirectional fitting relative to DMSO as the negative control and baseline of activity. Using a type of inducible reporter, measures of mRNA for gain or loss-of-signal activity can be used to understand the reporter gene at the transcription factor-level as they relate to the gene SOX1. Furthermore, this assay endpoint can be referred to as a primary readout, because this assay has produced multiple assay endpoints where this one serves a reporter gene function. To generalize the intended target to other relatable targets, this assay endpoint is annotated to the dna binding intended target family, where the subfamily is HMG box protein.
Human liver HepG2 cells are transiently transfected with multiple reporter transcription units (MRTUs) in 6-well plates using FuGene 6 reagent (Roche; 3 ml FuGene/1 mg DNA). The MRTU constructs are regulated by a cis-regulating element (promoter). […] A major difference between the CIS and TRANS system is that in CIS activities of endogenous TFs are measured, whereas the TRANS assay evaluates changes in activities of exogenous, chimeric NR-Gal4 proteins. […] At the end of 24 hour incubation, total RNA was isolated using TriZol reagent (Invitrogen). The isolated RNA is then reverse-transcribed using oligo(dT) primer and Mo-MLV reverse transcriptase (Invitrogen) with DNAse I (Ambion) treatment for 30 min. The one-tenth of the produced cDNA was amplified by PCR using Taq DNA polymerase (Invitrogen) and two reporter sequence-specific primers. The PCR products were fluorescently labeled by primer extension with 6-arboxyfluorescein (6-FAM) 5'-labeled reporter sequence-specific primer (2 min at 95 C, 20 s at 68 C and 10 min at 72 C) and these products were digested with 5U of HpaI (New England Biolabs) for 2h at 37 C. The fragments were purified using Qiaquick PCR columns (Qiagen), analyzed on an ABI 3130xL genetic analyzer (Applied Biosystems) with peak positions identified by using a set of X-rhodamine (ROX)-labeled MapMarker1000 molecular weight standards (BioVentures). The raw capillary electrophoresis data was processed using Attagraph software (Attagene).
`CN(CCCC(=O)c1cccnc1)N=O`: the compound was called inactive.
`CCOC(=O)CP(=O)(OCC)OCC`: the call was inactive.
Still for that read-out and setting: under `COc1cc2c(cc1OC)[C@@]13CCN4CC5=CCO[C@H]6CC(=O)N2[C@H]1[C@H]6[C@H]5C[C@H]43` stands “inactive”.
Still for that read-out and setting: under `NC(=S)Nc1ccccc1` stands “inactive”.
On the same count and under the same terms, under `ClCc1cccnc1` stands “inactive”.
On to `N#CN=C(N)N`, for which the call was inactive.
On the same count and under the same terms, under `Cc1cc(=O)[nH]o1` stands “inactive”; under `CCOC(=O)Nc1cccc(OC(=O)Nc2ccccc2)c1`, “inactive”.
Take `CC12CC1(C)C(=O)N(c1cc(Cl)cc(Cl)c1)C2=O` (stereo not given): the compound was classed as inactive.
`[O-][Cl+2]([O-])O`: the call was inactive.
Consider `CCc1ccccc1C`, for which the result was inactive.
`Cn1sc(Cl)cc1=O`: the compound was called inactive.
Still for that read-out and setting: under `O=C(NCO)NCO` stands “inactive”; under `Clc1ccc(C2(Cn3cncn3)CC(Br)CO2)c(Cl)c1` (stereo not given), “inactive”.
The same measure, in the same setting: the entry for `CC(C)OC(=O)Nc1ccccc1` is “inactive”; for `CCCCOCCOC(C)=O` it is “inactive”.
Still for that read-out and setting: under `CC(Br)C(=O)O` (stereo not given) stands “inactive”; under `O=C1C(Cl)=C(Cl)C(=O)c2ccccc21`, “inactive”; under `CCSC(C)CC1CC(=O)C(C(CC)=NOC/C=C/Cl)=C(O)C1` (stereo not given), “inactive”.
With `C=CC(=O)N(C)C`, the outcome was inactive.
Still for that read-out and setting: the entry for `CCCCCCCCC(=O)NCc1ccc(O)c(OC)c1` is “inactive”; for `C[C@H]1CCCC(=O)CCC/C=C/c2cc(O)cc(O)c2C(=O)O1` it is “inactive”; for `Nc1ncc([N+](=O)[O-])s1` it is “inactive”.
For `CC(=O)C(Cl)C(=O)N(C)C` (stereo not given), the result was inactive.
On the same count and under the same terms, under `CC(=O)C=C(C)C` stands “inactive”; under `COP(=S)(OC)Oc1ccc(S(=O)(=O)N(C)C)cc1`, “inactive”; under `CCN1CCC2(CC1)COc1cc3c(cc12)N(C(=O)c1ccc(-c2ccc(-c4nnc(C)o4)cc2C)cc1)CC3`, “inactive”.
As usually defined, the AC50 is the concentration at which the activity in the assay is half-maximal. Take `COP(=O)(OC)O/C(=C\Cl)c1cc(Cl)c(Cl)cc1Cl`: the AC50 was 44.3 µM (active).
On to `ClC1=C(Cl)[C@]2(Cl)[C@H]3[C@H]([C@H]4C=C[C@H]3C4)[C@@]1(Cl)C2(Cl)Cl`, for which the outcome was inactive.
On the same count and under the same terms, the entry for `C=CC(=O)OCCCCCC(C)C` is “inactive”.
Same read-out and setting: under `CC(C)(c1ccc(OCC2CO2)cc1)c1ccc(OCC2CO2)cc1` (stereo not given) stands “inactive”; under `C=C(C)C(=O)[O][Sn]([CH2]CCC)([CH2]CCC)[CH2]CCC`, “inactive”.
On the same count and under the same terms, under `O=[N+]([O-])c1ccc(O)c([N+](=O)[O-])c1` stands “inactive”; under `COC[C@H](C)N(C(=O)CCl)c1c(C)csc1C`, “inactive”.
Turning to `CC(C)c1cccc(C(C)C)c1O`, the call was inactive.
The same measure, in the same setting: the entry for `COc1cc(OC)nc(NC(=O)NS(=O)(=O)c2ncccc2C(=O)N(C)C)n1` is “inactive”; for `CCCCCCCCSC(=O)Oc1cc(Cl)nnc1-c1ccccc1` it is “inactive”.
With `CC1(C)CCC(Cc2ccc(Cl)cc2)C1(O)Cn1cncn1` (stereo not given), the compound was classed as inactive.
The same measure, in the same setting: under `COc1cccc(C=O)c1` stands “inactive”.
Still for that read-out and setting: the entry for `Nc1cccc2ccccc12` is “inactive”.
